Reference: PubChem BioAssay (NCI)
This is part of a sample that, as a whole, favours compounds with a hit. Of some 79,000 tested, about 15% had one in any assay. Unmarked numbers belong to inactive results. The source made the active and inactive calls. Rule as the data show it: active = growth inhibition above about 70%; inactive = the rest.

Experiments:
[1] = NCI Yeast Anticancer Drug Screen. Data for the rad50 strain (AID 155);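 also: 0% = growth of vehicle-only cultures of the same strain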; conditions: S. cerevisiae rad50 strain growth inhibition, stronger effect = higher value
How it was run: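 Yeast carrying a defined DNA repair defect were exposed to test compounds, and growth was compared with vehicle-treated controls to give percent inhibition.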

[2] = NCI Yeast Anticancer Drug Screen. Data for the sgs1 mgt1 strain (AID 161);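 also: 0% = growth of cultures given vehicle only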; conditions: S. cerevisiae sgs1 mgt1 strain, stronger effect = higher value
How it was run: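 Compounds are added to genetically altered yeast, and growth is compared with cultures given vehicle alone to give percent inhibition.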

[3] = NCI Yeast Anticancer Drug Screen. Data for the cln2 rad14 strain (AID 165);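 also: 0% = growth equal to vehicle treated cultures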; conditions: S. cerevisiae cln2 rad14 strain, stronger effect = higher value
How it was run: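 Relative to vehicle controls, growth inhibition of compound-treated cln2 rad14 yeast was recorded.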

[4] = NCI Yeast Anticancer Drug Screen. Data for the bub3 strain (AID 167); conditions: S. cerevisiae bub3 mutant strain, stronger effect = higher value
How it was run: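 Compounds were applied to a genetically altered yeast strain carrying a cell-cycle control defect. Growth inhibition was scored against vehicle-treated controls.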

[5] = NCI Yeast Anticancer Drug Screen. Data for the mlh1 rad18 strain (AID 175); conditions: S. cerevisiae mlh1 rad18 strain growth inhibition, stronger effect = higher value
How it was run: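 Test agents were incubated with a yeast strain of defined genotype (DNA damage repair defect). Inhibition of growth was derived by comparison with vehicle-exposed cultures.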

[6] = NCI Yeast Anticancer Drug Screen. Data for the mec2-1 strain (AID 157); conditions: S. cerevisiae mec2-1 strain, stronger effect = higher value
How it was run: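 Readout is yeast growth inhibition, normalised to vehicle-treated controls, in the mec2-1 strain exposed to compound.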

[7] = at 5.0 µM (retest, dose inferred, filed as 0.5)
[8] = at 50.0 µM (retest, dose inferred, filed as 5.0)

Row | SMILES | growth inhibition [1, 7] | growth inhibition [1, 8] | growth inhibition ([1]; at 50.0 µM) | growth inhibition [2, 7] | growth inhibition [2, 8] | growth inhibition ([2]; at 50.0 µM) | growth inhibition [3, 7] | growth inhibition [3, 8] | growth inhibition ([3]; at 50.0 µM) | growth inhibition [4, 7] | growth inhibition [4, 8] | growth inhibition ([4]; at 50.0 µM) | growth inhibition [5, 7] | growth inhibition [5, 8] | growth inhibition ([5]; at 50.0 µM) | growth inhibition [6, 7] | growth inhibition [6, 8]
1 | CCCC(C)c1ccccc1OP(=S)(S)Oc1ccccc1C(C)CCC (centres undefined) | -3% | -3% | 97.3% (active) | 2% | -2% | 97.5% (active) | 3% | 0% | 96.5% (active) | -5% | 0% | 95.8% (active) | 0% | -3% | 97.2% (active) |  | 
2 | O=[N+]([O-])c1ccc(CS(=O)(=O)C(Cl)Cl)o1 | 10% | 79% (active) | 92% (active) | 3% | 79% (active) | 87.9% (active) | -6% | 68% | 78.8% (active) | -7% | 56% | 48.1% | 15% | 90% (active) | 95.6% (active) |  | 
3 | C[C](=O)[Hg][O]c1ccc(N=Cc2ccccc2O)cc1 | 99% (active) | 99% (active) |  | 100% (active) | 100% (active) |  | 99% (active) | 99% (active) |  | 100% (active) | 99% (active) |  | 99% (active) | 99% (active) |  | 100% (active) | 100% (active)
4 | O=[N+]([O-])c1cccc([N+](=O)[O-])c1Cl | 58% | 96% (active) |  | 13% | 88% (active) |  | 8% | 12% |  | -12% | 33% |  | 7% | 46% |  | 22% | 96% (active)
5 | CCCCCCC(=O)[O][Hg][c]1ccccc1 | 99% (active) | 99% (active) | 99.3% (active) | 100% (active) | 100% (active) | 99.7% (active) | 99% (active) | 99% (active) | 99% (active) | 99% (active) | 99% (active) | 99.4% (active) | 100% (active) | 99% (active) | 99.7% (active) |  | 
6 | CCOP(=S)(OCC)SCc1c(C)c(C)c(CSP(=S)(OCC)OCC)c(C)c1C | 1% | -11% | -4.3% | -8% | 2% | -12.2% | 1% | -10% | 45% | -4% | -4% | -0.65% | 2% | -5% | 8.8% |  | 
7 | COc1ccc(/C=C/[N+](=O)[O-])cc1 | 71% (active) | 99% (active) |  | 65% | 100% (active) |  | 11% | 99% (active) |  | 14% | 99% (active) |  | -11% | 99% (active) |  | 27% | 100% (active)
8 | [Cl][Sn]([c]1ccccc1)([c]1ccccc1)[c]1ccccc1 | 99% (active) | 98% (active) |  | 100% (active) | 99% (active) |  | 99% (active) | 99% (active) |  | 100% (active) | 99% (active) |  | 99% (active) | 98% (active) |  | 99% (active) | 99% (active)
9 | O=[N+]([O-])/C=C/c1ccc([N+](=O)[O-])cc1 | 96% (active) | 99% (active) |  | 99% (active) | 100% (active) |  | 31% | 99% (active) |  | 94% (active) | 100% (active) |  | 15% | 99% (active) |  | 81% (active) | 100% (active)
10 | O=C(CF)CCl | 89% (active) | 98% (active) |  | 88% (active) | 65% |  | 79% (active) | 99% (active) |  | 32% | 99% (active) |  | 69% | 98% (active) |  | 25% | 99% (active)
11 | C/C(=N\NC(=S)N1CC2CCC(CC2)C1)c1nccs1 | 89% (active) | 98% (active) |  | 92% (active) | 99% (active) | 87% (active) | 86% (active) | 98% (active) | 87.2% (active) | 95% (active) | 99% (active) | 86.5% (active) | 95% (active) | 98% (active) |  | 77% (active) | 99% (active)
12 | CCC1CC[N-]CC1.CCC1CC[N-]CC1.N#C[S-].N#C[S-].[Cd] | 26% | 85% (active) |  | 11% | 71% (active) |  | 4% | 54% |  | 5% | 42% |  | -16% | 57% |  | 16% | 56%
